Compound activity: PubChem BioAssay, several laboratories
The list is not random: actives were taken first. Their share in the collection is about 2.5%.
PKA-R2B act – activators of human PKA-R2B complex; P22694+P31323; PKA-R2B holoenzyme dissociation, Cy5-IP20 fluorescence polarization; R2B truncated from residue 108, S112A mutant; 0% DMSO only, 100% 113 µM cGMP; activation, % at 11.4 µM; 340,000 tested, 0.079% active;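 active = activation above a cutoff set at the mean over all compounds plus 3 SD, cut at about 18% in these data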;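 note: higher means more holoenzyme dissociation and a rise in polarization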
Target sequence (P31323 whole entry, looked up, other chains not shown, the tested form may be a part): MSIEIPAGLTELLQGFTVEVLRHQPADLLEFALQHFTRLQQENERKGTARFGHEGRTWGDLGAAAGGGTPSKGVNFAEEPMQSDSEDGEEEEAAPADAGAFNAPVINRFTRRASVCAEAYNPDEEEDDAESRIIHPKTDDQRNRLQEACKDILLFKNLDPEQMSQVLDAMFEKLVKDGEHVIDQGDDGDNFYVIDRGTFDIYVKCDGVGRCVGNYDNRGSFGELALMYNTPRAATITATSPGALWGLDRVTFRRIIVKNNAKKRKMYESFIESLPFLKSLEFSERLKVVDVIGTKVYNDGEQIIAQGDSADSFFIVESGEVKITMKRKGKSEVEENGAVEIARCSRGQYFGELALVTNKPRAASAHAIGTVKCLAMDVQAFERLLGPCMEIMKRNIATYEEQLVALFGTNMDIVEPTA
CHT PAM – human CHT allosteric activation; Q9GZV3; CHT-expressing cells, membrane potential dye, choline EC20; stronger effect = higher value; LV-AA mutant CHT in HEK293 cells; B-score at 10 µM; 310,000 tested, 0.49% active; AID 488977;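 active = initial fluorescence not abnormally high and integrated response B-score, plate-corrected, over 3 SD above library mean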
TMEM16A inh – blocks the mouse calcium-activated chloride channel TMEM16A. HEK293 TMEM16A/YFP iodide influx fluorescence, ionomycin. Q8BHY3. 310,000 tested, 1.2% active. normalized B-score (activity score, 25-100; higher = stronger inhibition) at 10 µM;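 active = ratio plate-corrected score three or more library SD toward inhibition, starting fluorescence score within five deviations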;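 note: score derived from kinetic fluorescence span divided by baseline fluorescence per well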
TMEM16A act – mouse TMEM16A channel activation, primary screen; HEK293 TMEM16A/YFP-H148Q/I152L, iodide quench fluorescence; stronger effect = lower value; Q8BHY3; AID 623877; B-score at 10 µM; 340,000 tested, 0.3% active;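 active = fluorescence-ratio B-score plate-corrected deviation score at least 3 library SD below zero, with starting fluorescence score within 5 deviations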;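 note: channel opened by trigger with iodide after compound preincubation; score built on the fluorescence ratio of max minus min over baseline; more negative score means more quench and so TMEM16A activation or potentiation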
CHT block – inhibits the human high affinity choline transporter; Q9GZV3; 310,000 tested, 0.86% active; CHT-expressing cells, membrane potential dye, choline response; stronger effect = lower value; B-score at 10 µM; AID 488975;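 active = B-score over 3 SD under the library average, and starting fluorescence ratio not unusually high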;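 note: choline stimulus applied at its EC90 after an EC20 pre-addition; B-score computed on integrated fluorescence ratio after choline addition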
PKA-R1A activ – activators of PKA-R1A complex | P00514+P68181 | PKA-R1A dissociation, Cy5-IP20 fluorescence polarization; scaled: DMSO 0%, 113 µM cGMP 100% | activation, % at 11.4 µM | 340,000 tested, 0.083% active | AID 504707;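 active = percent activation above the mean of all tested compounds plus 3 SD, cut at about 19% in these data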;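 note: higher means more PKAc released from R1A so a rise in polarization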
CHT block conf – human CHT inhibition, confirmatory screen; shares compounds with CHT block; CHT-expressing cells, choline membrane potential dye; LV-to-AA substituted CHT, HEK293 cells; 2,400 tested, 70% active; CHT activity remaining % of control (stronger effect = lower value), % at 10 µM;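 active = choline transporter activity left, mean of duplicates at 10 µM, below buffer-only control mean minus 3 SD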;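 note: depolarization triggered by choline at its EC90 following an EC20 pre-addition; 0% = hemicholinium-3 full block and 100% = buffer-only control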
HEK293 CHT ctr – counter-screen for CHT inhibitors: effect in parental HEK293 cells. shares compounds with CHT block. membrane potential dye, choline response; active = decrease or increase beyond buffer ±3SD. membrane potential ratio readout (active if shifted either direction beyond buffer ±3SD; no single direction) at 10 µM. 2,400 tested, 4% active. AID 493222;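 note: parental cells lack the transporter so any hit is non-specific; ratio is peak minus trough fluorescence over baseline after EC90 choline challenge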
R2B FP artifact – FP assay interference, PKA-R2B counter-screen | FP artifact counterscreen, fluorescence polarization | activation, % at 11.4 µM | AID 504796 | 270 tested, 6% active | shares compounds with PKA-R2B act; in the data active = activation above about 20%;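 note: Cy5 labelled IP20 peptide probe with compound but no PKA protein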
PKA-R2B act conf – confirmation of human PKA-R2B complex activators. 270 tested, 9% active. shares compounds with PKA-R2B act. fluorescence polarization, activation. activation, % at 11.4 µM; in the data active = activation above about 19%
Target sequence (P31323 whole entry, looked up): as the sequence (P31323 whole entry, looked up, other chains not shown, the tested form may be a part) above
R1A FP artifact – FP assay interference, PKA-R1A counter-screen; AID 504799; shares compounds with PKA-R1A activ; activation, % at 11.4 µM; 280 tested, 7% active; Cy5-IP20 peptide alone, fluorescence polarization artifact counterscreen;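 active = mean activation over triplicate runs exceeds the adjusted cutoff derived for the parent primary screen, cut at about 19% in these data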;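 note: no PKA protein present so any polarization rise reflects compound interference; 0% = tracer peptide mix alone and 100% = mix with added PKA catalytic subunit; higher means stronger polarization artifact and likely false positive in parent screen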
PKA-R1A act conf – PKA-R1A complex activation, confirmation; shares compounds with PKA-R1A activ; Cy5-IP20 fluorescence polarization, PKA-R1A holoenzyme dissociation; activation, % at 11.4 µM; 280 tested, 9% active;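 active = mean activation over replicate wells exceeds the adjusted hit threshold taken from the earlier primary screen, cut at about 20% in these data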;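 note: 0% = holoenzyme mix with DMSO only and 100% = cGMP-activated control wells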
TMEM16A reconf – reconfirmed blocker of mouse TMEM16A calcium-activated chloride channel | shares compounds with TMEM16A inh | 2,300 tested, 39% active | inhibition, % at 10 µM | HEK293 TMEM16A/YFP-H148Q, iodide quench fluorescence; ionomycin added to raise cell calcium;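 active = mean duplicate percent inhibition, scaled so buffer wells are 0 and the reference blocker 100, over three buffer SD above buffer mean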
TMEM16A Ca cntr – calcium mobilization counter-screen hit for TMEM16A inhibitor series. 2,300 tested, 2% active. TMEM16A/YFP HEK293, Fluo4 calcium mobilization. shares compounds with TMEM16A inh. calcium response (% of ionomycin), % at 10 µM;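 active = duplicate-averaged calcium signal over 20% of the ionomycin maximum, relative to buffer baseline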;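 note: each well's signal is peak minus trough fluorescence divided by its pre-addition baseline; 0% = buffer wells and 100% = ionomycin wells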
Parental YFP cnt – counter-screen for TMEM16A inhibitors: effect in parental YFP-HEK293 cells. shares compounds with TMEM16A inh. iodide YFP quench, ionomycin. YFP ratio F(max-min)/F0 at 10 µM. 2,300 tested, under 10 active. AID 652233;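 active = yellow fluorescent protein signal ratio exceeding the buffer control mean by over 5 SD of those controls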;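 note: ratio is mean of duplicate wells from kinetic YFP trace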
ClC-1 rat inh – blocks the rat ClC-1 voltage-dependent chloride channel; shares compounds with TMEM16A inh; CHO ClC-1-YFP, iodide influx fluorescence quench; iodide control reads 0, buffer control 100; ratio percent, % at 10 µM; 2,300 tested, under 10 active; AID 652236;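 active = duplicate-mean ratio percent above the mean of iodide-only control wells, which defines zero, plus 5 of their SD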;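 note: higher percent means stronger block of ClC-1 iodide influx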
The depositor's hits bear a star; i = inactive; . = no result shown.

SMILES | PKA-R2B act | CHT PAM | TMEM16A inh | TMEM16A act | CHT block | PKA-R1A activ | CHT block conf | HEK293 CHT ctr | TMEM16A reconf | TMEM16A Ca cntr | Parental YFP cnt | ClC-1 rat inh | others
Cc1ccc(SCC2(O)CCN(C(=O)c3ccc(Cl)cc3)CC2)cc1 | 10.0 | i | 25* | i | -5.77* | 8.7 | 65.4%* | i | i | i | -0.93 | 0.5
NC(=O)Cn1c(=O)n(CCCC(=O)NC2CCN(Cc3ccccc3)CC2)c(=O)c2ccccc21 | 4.6 | i | i | i | -5.59* | -2.4 | i | i | . | . | . | .
CC(C)C(NC(=O)c1c(F)cccc1F)C(=O)NCc1ccc(S(=O)(=O)N2CCOCC2)cc1 (centres undefined) | 0.9 | . | . | i | . | -2.3 | . | . | . | . | . | .
Cn1c(=O)c(Nc2ccc(O)cc2)c2c3c(cccc31)C(=O)c1ccccc1-2 | -11.4 | i | i | i | -16.5* | -9.3 | 9.4%* | i | . | . | . | .
Fc1ccccc1-c1csc(=Nc2cccnc2)n1CCCn1ccnc1 | 5.2 | i | i | i | -6.84* | -0.7 | 47.6%* | i | . | . | . | .
O=C(Nc1nc2c(Br)cccc2s1)C1CC1 | -9.4 | i | i | i | -5.67* | 9.0 | i | i | . | . | . | .
O=C(NNC1=C(C(=O)C(F)(F)F)CCC1)c1ccc(Br)cc1 | -6.9 | i | 100* | i | -7.47* | -5.6 | 43.1%* | i | 16.0%* | i | -0.982 | -9.0
O=C(CCC(=O)OCc1ccc([N+](=O)[O-])cc1)Nc1ccccc1Cl | -9.3 | i | i | i | i | -5.5 | . | . | . | . | . | .
CN(Cc1ccccc1)c1ccc(C(CC(N)=O)NC(=O)c2ccc(Br)cc2)cc1[N+](=O)[O-] (centres undefined) | 8.4 | i | 25* | i | -6.53* | 25.2* | 70.2%* | i | . | . | . | . | R1A FP artifact=18.9*;PKA-R1A act conf=19.2*
Cc1ccsc1CNC12CC3CC(CC(C3)C1)C2 | 21.1* | i | i | i | -6.55* | -12.7 | 13.8%* | -13.5* | . | . | . | . | R2B FP artifact=1.7;PKA-R2B act conf=3.9
CC(C)(C)c1ccc(S(=O)(=O)/N=C2\C=C(NS(=O)(=O)c3ccccc3)C(=O)c3ccccc32)cc1 | -2.0 | i | 100* | i | -8.71* | -13.1 | 39.8%* | i | 87.5%* | i | -0.946 | -21.0
Cc1cccc(C(=O)NC2CCN(S(=O)(=O)c3ccc(F)cc3)CC2)c1 | -0.1 | i | i | i | i | -2.9 | . | . | . | . | . | .
COc1ccc(C(=O)Nc2cc([N+](=O)[O-])ccc2N2CCN(C)CC2)cc1 | -5.3 | i | i | i | i | -13.1 | . | . | . | . | . | .
CC(C)COc1ccc(-c2nnc(-c3ccco3)o2)cc1 | 0.3 | i | i | i | i | 4.4 | . | . | . | . | . | .
O=c1c2cc(Br)ccc2nc(-c2cccc(C(F)(F)F)c2)n1O | 11.7 | i | 100* | i | -6.02* | 1.6 | 38.6%* | i | 59.5%* | 107.5%* | -1.08 | -43.0
O=C(O)CN1C(=O)/C(=C/C=C/c2ccccc2)SC1=S | -14.3 | i | i | i | -8.54* | -1.9 | 39.6%* | i | . | . | . | .
Cc1ccc(C(=O)N2CCN(c3ncccn3)CC2)cc1 | 2.2 | i | i | i | i | -3.1 | . | . | . | . | . | .
O=C1CC(O)(C(F)(F)F)Oc2c1ccc1ccccc21 (centres undefined) | 6.4 | i | 100* | i | -8.13* | 1.7 | 46.0%* | i | 54.0%* | 37.5%* | -1.09 | -24.5
CN(c1cccc(NC(=O)Nc2cccc(Cl)c2)c1)S(C)(=O)=O | -12.7 | i | 100* | i | -6.66* | -7.8 | 51.3%* | i | 42.5%* | i | -1.05 | -12.0
COc1cc2c(cc1OC)[C@H](C)N(C(=O)COc1ccccc1)CC2 | 1.9 | i | i | i | i | 13.0 | . | . | . | . | . | .
O=C(Nc1ccccc1)c1nnn(Cc2ccccc2)c1NC(=O)C(F)(F)F | -5.6 | i | i | i | -5.03* | -5.7 | 32.4%* | i | . | . | . | .
CCOC(=O)c1csc(NC(=O)CSc2nnnn2-c2ccc(OC)cc2)n1 | -5.0 | i | i | i | i | -1.1 | . | . | . | . | . | .
COc1ccc(NC(=O)COC(=O)CO/N=C(\C)c2ccc3c(c2)OCO3)cc1S(N)(=O)=O | 1.1 | . | . | i | . | -5.0 | . | . | . | . | . | .
O=C(Nc1cc(S(=O)(=O)N2CCCCC2)ccc1O)c1ccccc1NS(=O)(=O)c1ccc(F)cc1 | -8.6 | i | 100* | i | -5.44* | -9.8 | 26.5%* | i | 67.5%* | i | -1.05 | -18.5
